# Measurements reported in PubChem BioAssay (NCI).
# About 79,000 compounds went through this panel and 15% of them were active in at least one assay; those are over-represented in the sample as a whole. Unmarked numbers belong to inactive results. Calls of active or inactive are those of the source. No stated cut-off is given here; in the data, active means growth inhibition above about 70%; inactive means the rest.
# What was measured:
# [1] = NCI Yeast Anticancer Drug Screen. Data for the rad50 strain (AID 155);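 further: 0% = growth of vehicle-only cultures of the same strain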; settings: S. cerevisiae rad50 strain growth inhibition, active compounds read high
# Outline: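 Yeast carrying a defined DNA repair defect were exposed to test compounds, and growth was compared with vehicle-treated controls to give percent inhibition.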
# [2] = NCI Yeast Anticancer Drug Screen. Data for the mec2-1 strain (AID 157); settings: S. cerevisiae mec2-1 strain, active compounds read high
# Outline: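 Test agents were screened against the mec2-1 yeast strain, with defined DNA repair or cell cycle alteration. Growth was scored as inhibition against vehicle-only controls.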
# [3] = NCI Yeast Anticancer Drug Screen. Data for the sgs1 mgt1 strain (AID 161);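 further: 0% = growth of cultures given vehicle only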; settings: S. cerevisiae sgs1 mgt1 strain, active compounds read high
# Outline: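 Test agents were incubated with a DNA-repair-mutant yeast strain. Growth was then read and compared against vehicle-treated controls.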
# [4] = NCI Yeast Anticancer Drug Screen. Data for the cln2 rad14 strain (AID 165);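 further: 0% = growth equal to vehicle treated cultures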; settings: S. cerevisiae cln2 rad14 strain, active compounds read high
# Outline: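 Growth of compound-exposed yeast (cln2 rad14 genotype) measured and expressed as inhibition relative to vehicle.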
# [5] = NCI Yeast Anticancer Drug Screen. Data for the bub3 strain (AID 167); settings: S. cerevisiae bub3 mutant strain, active compounds read high
# Outline: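 Compounds were applied to a genetically altered yeast strain carrying a cell-cycle control defect. Growth inhibition was scored against vehicle-treated controls.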
# [6] = NCI Yeast Anticancer Drug Screen. Data for the mlh1 rad18 strain (AID 175); settings: S. cerevisiae mlh1 rad18 strain growth inhibition, active compounds read high
# Outline: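 In this whole-cell yeast screen, a strain with altered DNA damage repair is challenged with compound, and its growth is measured against matched vehicle-treated controls.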
# [7] = at 5.0 µM (retest, dose inferred, filed as 0.5)
# [8] = at 50.0 µM (retest, dose inferred, filed as 5.0)
Compound,"growth inhibition [1, 7] [%]","growth inhibition [1, 8]",growth inhibition ([1]; at 50.0 µM),"growth inhibition [2, 7] [%]","growth inhibition [2, 8]",growth inhibition ([2]; at 50.0 µM),"growth inhibition [3, 7]","growth inhibition [3, 8]",growth inhibition ([3]; at 50.0 µM),"growth inhibition [4, 7] [%]","growth inhibition [4, 8]",growth inhibition ([4]; at 50.0 µM),"growth inhibition [5, 7] [%]","growth inhibition [5, 8]",growth inhibition ([5]; at 50.0 µM),"growth inhibition [6, 7]","growth inhibition [6, 8]",growth inhibition ([6]; at 50.0 µM)
N#Cc1cn(-c2c3ccccc3nc3ccccc23)c(=O)[nH]c1=O,16,67%,58.4%,-9,52%,39.9%,3%,30%,49.6%,21,70% (active),48.3%,15,59%,21.8%,14%,77% (active),76.2% (active)
O=[N+]([O-])c1cccc2c[n+](Cc3ccccc3)ccc12,-1,24%,41.7%,-1,19%,1.65%,-4%,18%,10.1%,-13,15%,38.4%,-7,-5%,-1.05%,-7%,12%,12.3%
O=C(CBr)Oc1ccc(-c2cccc(Br)c2)cc1,1,99% (active),99.7% (active),6,99% (active),99.5% (active),15%,100% (active),99.6% (active),-14,99% (active),98.6% (active),-6,99% (active),99.6% (active),4%,99% (active),99.2% (active)
COc1ccc(-c2c(COC(C)=O)c(COC(C)=O)c3n2CCC3)cc1,-4,34%,98.5% (active),-4,19%,99.1% (active),-6%,23%,98.9% (active),-3,-4%,97.8% (active),-6,-3%,98.8% (active),-6%,40%,98.8% (active)
COc1ccc2c(c1)CCc1c(-c3noc4c3CCc3cc(OC)ccc3-4)noc1-2,-7,-15%,9.65%,5,19%,19%,4%,-2%,-0.9%,11,9%,53.5%,-2,2%,-7.75%,-2%,10%,54.2%
Oc1ccccc1C1CCCCC1,1,38%,88.5% (active),3,17%,84.3% (active),0%,47%,96.1% (active),4,-10%,46.6%,-9,6%,73.2% (active),4%,46%,93.2% (active)
N#CSCCSCc1ccc(Cl)cc1,4,99% (active),99.2% (active),25,99% (active),99.5% (active),7%,99% (active),99.4% (active),-6,99% (active),98.9% (active),-6,99% (active),99.5% (active),6%,99% (active),99.3% (active)
ClC(Cl)=C1C(=C(Cl)Cl)C(Cl)(Cl)C1(Cl)Cl,51,98% (active),88.2% (active),14,99% (active),92.6% (active),70% (active),99% (active),92% (active),55,97% (active),92.7% (active),56,98% (active),91.2% (active),74% (active),98% (active),88.2% (active)
Oc1c(Cl)cccc1-c1ccccc1,2,-5%,20.1%,-21,0%,12.2%,1%,10%,36.9%,1,-14%,1.9%,7,-4%,4.45%,-1%,8%,67.8%
CCC(c1ccc(Cl)cc1)C(C#N)c1ccccc1 (configuration not stated),6,40%,76.7% (active),7,34%,49.2%,3%,53%,69.4%,2,3%,-0.6%,1,3%,40.4%,7%,30%,59%
CCOC(=O)CCC(=O)Oc1ccc2c(c1OC(=O)CCC(=O)OCC)C(=O)c1ccccc1C2=O,25,97% (active),87.5% (active),11,97% (active),78.8% (active),50%,98% (active),83% (active),13,97% (active),66%,8,96% (active),60.5%,22%,97% (active),95% (active)
C/C=C/C=C1\C=Cc2c(C(=O)OC)coc(=O)c21,-9,85% (active),92% (active),14,91% (active),94.2% (active),7%,85% (active),76.3% (active),-9,76% (active),62.8%,15,96% (active),94% (active),14%,97% (active),95% (active)
CC1Cc2cc(O)c(O)cc2-c2cc(O)c(O)cc2CC1C (configuration not stated),-6,86% (active),72.1% (active),-11,89% (active),83.8% (active),-9%,75% (active),80.7% (active),7,85% (active),83.4% (active),-30,93% (active),79.4% (active),-8%,93% (active),83.7% (active)
Cc1cc(C)c(S(=O)(=O)c2c(C)cc(C)cc2C)c(C)c1,-3,-7%,39%,-4,-9%,12.5%,-4%,-4%,6.2%,-5,-22%,41.7%,-3,-6%,0.65%,-6%,-12%,1.15%
C=CCCCCCCCCC(=O)ON(Cc1ccc(O)c(OC)c1)C(=O)C(F)(F)F,3,73% (active),70.7% (active),-7,66%,84.3% (active),-8%,67%,89.2% (active),20,61%,85.5% (active),-12,40%,90.5% (active),7%,86% (active),85.9% (active)
COc1cc(N=Nc2ccccc2)cc(/C=N/NC(N)=S)c1O,-2,46%,73.8% (active),3,59%,67.2%,9%,85% (active),88.8% (active),-9,37%,78.8% (active),1,61%,58.3%,4%,73% (active),90.8% (active)
COC(=O)/C=C1/OC(c2ccccc2)=C(Br)C1=O,17,17%,89.3% (active),11,11%,91.3% (active),11%,11%,86.5% (active),-6,-6%,88.3% (active),-2,-2%,88.5% (active),15%,15%,85.3% (active)
N=C(N)c1ccc(OCCCCOc2ccc(N)cc2Cl)cc1,-36,89% (active),54.5%,-2,79% (active),7.85%,3%,98% (active),44.4%,-2,38%,-16.9%,0,97% (active),0.65%,17%,98% (active),58.6%
O=C1NC(=Nc2ccccc2)C(=Nc2ccccc2)N1c1ccccc1,-8,99% (active),87.8% (active),-7,98% (active),90.8% (active),-7%,99% (active),85.6% (active),-33,94% (active),85.8% (active),-36,99% (active),89.5% (active),-2%,99% (active),85.9% (active)
